# In the supplement of paper PMC8728848:
# This excerpt belongs to a sample that is enriched for the strongest signals.
# B1: Sebin1 (Coprinopsis cinerea), A8PEE3 (protein)
# chain: MTSPFYAHIHNVQDDNTWRFTLIFANRATADEWWRAISEAPANTSIAKSITRVTPQYYTHDVNIWNIWNFFADGNIKSISERFRGRLFIVLENDRGGRGITVIPPVPIVDHVSGNWFYIRSKTAPHLFWYYDERRSSIYASKEKRTRFKISIRNPSSQTPKNAIMINTDDVTIHIKENLYVGVDNNLGHIIPTRAYRTFKFGELESGAIAGFDVVENIEERCSSTFDGASLSISGPDSSSPGEPWELV
# Tests used:
# Test in all cases: glycan array binding signal (z-score within array); higher = stronger binding
# Details in all cases: glycan notation: IUPAC condensed, linker removed
# [1] = molecular target: Fuc(a1-2)Gal(b1-4)GlcNAc(b1-6)GalNAc
# How it was run: (§1)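 The binding signal is a Z-score computed within each array and averaged over linkers. Arrays of the same protein sequence at different concentrations or buffers were also averaged together. Data originate from 3228 arrays in the Consortium for Functional Glycomics database, kept only where the protein sequence was available.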
# [2] = molecular target: Fuc(a1-2)[Gal(a1-3)]Gal(b1-3)GalNAc
# How it was run: as §1
# [3] = molecular target: Fuc(a1-2)[Gal(a1-3)]Gal(b1-3)GlcNAc
# How it was run: as §1
# [4] = molecular target: Fuc(a1-2)[Gal(a1-3)]Gal(b1-3)GlcNAc(b1-2)Man(a1-3)[Fuc(a1-2)[Gal(a1-3)]Gal(b1-3)GlcNAc(b1-2)Man(a1-6)]Man(b1-4)GlcNAc(b1-4)[Fuc(a1-6)]GlcNAc
# How it was run: as §1
# [5] = molecular target: Fuc(a1-2)[Gal(a1-3)]Gal(b1-4)GlcNAc(b1-3)[Fuc(a1-2)[Gal(a1-3)]Gal(b1-4)GlcNAc(b1-6)]GalNAc
# How it was run: as §1
# [6] = molecular target: Fuc(a1-2)[GalNAc(a1-3)]Gal(b1-4)GlcNAc(b1-3)[Fuc(a1-2)[GalNAc(a1-3)]Gal(b1-4)GlcNAc(b1-6)]GalNAc
# How it was run: as §1
# [7] = molecular target: Fuc(a1-3)[Gal(b1-4)]GlcNAc(b1-3)Gal(b1-4)[Fuc(a1-3)]GlcNAc(b1-3)Gal(b1-4)[Fuc(a1-3)]GlcNAc
# How it was run: as §1
# [8] = molecular target: Gal(a1-3)Gal(b1-3)[Fuc(a1-4)]GlcNAc(b1-2)Man(a1-3)[Gal(a1-3)Gal(b1-3)[Fuc(a1-4)]GlcNAc(b1-2)Man(a1-6)]Man(b1-4)GlcNAc(b1-4)GlcNAc
# How it was run: as §1
# [9] = molecular target: Gal(b1-3)GalNAc(b1-3)Gal(a1-4)Gal(b1-4)Glc
# How it was run: as §1
# [10] = molecular target: Gal(b1-3)GlcNAc(a1-3)Gal(b1-4)GlcNAc
# How it was run: as §1
# [11] = molecular target: Gal(b1-3)GlcNAc(b1-2)Man(a1-3)[GlcNAc(b1-4)][Gal(b1-3)GlcNAc(b1-2)Man(a1-6)]Man(b1-4)GlcNAc(b1-4)GlcNAc
# How it was run: as §1
# [12] = molecular target: Gal(b1-3)GlcNAc(b1-3)Gal(b1-4)Glc
# How it was run: as §1
# [13] = molecular target: Gal(b1-3)[Fuc(a1-4)]GlcNAc(b1-2)Man
# How it was run: as §1
# [14] = molecular target: Gal(b1-3)[Neu5Ac(a2-6)]GlcNAc(b1-4)Gal(b1-4)Glc
# How it was run: as §1
# Gal(b1-4)GlcNAc = molecular target: Gal(b1-4)GlcNAc
# How it was run: as §1
# [15] = molecular target: Gal(b1-4)GlcNAc(b1-2)Man(a1-6)[GlcNAc(b1-2)Man(a1-3)]Man(b1-4)GlcNAc(b1-4)GlcNAc
# How it was run: as §1
# [16] = molecular target: Gal(b1-4)GlcNAc(b1-2)[Gal(b1-4)GlcNAc(b1-4)]Man(a1-3)[GlcNAc(b1-4)][Gal(b1-4)GlcNAc(b1-2)Man(a1-6)]Man(b1-4)GlcNAc(b1-4)GlcNAc
# How it was run: as §1
# [17] = molecular target: Gal(b1-4)GlcNAc(b1-3)Gal(b1-4)GlcNAc(b1-3)Gal(b1-4)GlcNAc(b1-2)Man(a1-3)[Gal(b1-4)GlcNAc(b1-3)Gal(b1-4)GlcNAc(b1-3)Gal(b1-4)GlcNAc(b1-2)Man(a1-6)]Man(b1-4)GlcNAc(b1-4)[Fuc(a1-6)]GlcNAc
# How it was run: as §1
# [18] = molecular target: Gal(b1-4)GlcNAc(b1-3)Gal(b1-4)GlcNAc(b1-3)Gal(b1-4)GlcNAc(b1-3)Gal(b1-4)GlcNAc(b1-2)Man(a1-3)[Gal(b1-4)GlcNAc(b1-3)Gal(b1-4)GlcNAc(b1-3)Gal(b1-4)GlcNAc(b1-3)Gal(b1-4)GlcNAc(b1-2)Man(a1-6)]Man(b1-4)GlcNAc(b1-4)[Fuc(a1-6)]GlcNAc
# How it was run: as §1
# [19] = molecular target: Gal(b1-4)GlcNAc(b1-3)Gal(b1-4)GlcNAc(b1-3)Gal(b1-4)GlcNAc(b1-3)Gal(b1-4)GlcNAc(b1-2)[Gal(b1-4)GlcNAc(b1-3)Gal(b1-4)GlcNAc(b1-3)Gal(b1-4)GlcNAc(b1-3)Gal(b1-4)GlcNAc(b1-6)]Man(a1-6)[Gal(b1-4)GlcNAc(b1-3)Gal(b1-4)GlcNAc(b1-3)Gal(b1-4)GlcNAc(b1-3)Gal(b1-4)GlcNAc(b1-2)Man(a1-3)]Man(b1-4)GlcNAc(b1-4)[Fuc(a1-6)]GlcNAc
# How it was run: as §1
# [20] = molecular target: Gal(b1-4)GlcNAc(b1-3)Gal(b1-4)GlcNAc(b1-3)Gal(b1-4)GlcNAc(b1-3)Gal(b1-4)GlcNAc(b1-3)Gal(b1-4)GlcNAc(b1-2)Man(a1-3)[Gal(b1-4)GlcNAc(b1-3)Gal(b1-4)GlcNAc(b1-3)Gal(b1-4)GlcNAc(b1-3)Gal(b1-4)GlcNAc(b1-3)Gal(b1-4)GlcNAc(b1-2)Man(a1-6)]Man(b1-4)GlcNAc(b1-4)[Fuc(a1-6)]GlcNAc
# How it was run: as §1
# Gal(b1-6)Gal = molecular target: Gal(b1-6)Gal
# How it was run: as §1
# Gal3S(b1-3)GalNAc = molecular target: Gal3S(b1-3)GalNAc
# How it was run: as §1
# [21] = molecular target: Gal3S(b1-4)[Fuc(a1-3)]Glc6S
# How it was run: as §1
# Gal6S(b1-4)Glc = molecular target: Gal6S(b1-4)Glc
# How it was run: as §1
# Gal6S(b1-4)GlcNAc6S = molecular target: Gal6S(b1-4)GlcNAc6S
# How it was run: as §1
# GalNAc(b1-4)GlcNAc6S = molecular target: GalNAc(b1-4)GlcNAc6S
# How it was run: as §1
# Glc(a1-6)Glc(a1-6)Glc = molecular target: Glc(a1-6)Glc(a1-6)Glc
# How it was run: as §1
# GlcA(b1-3)Gal = molecular target: GlcA(b1-3)Gal
# How it was run: as §1
# [22] = molecular target: GlcNAc(a1-4)Gal(b1-4)GalNAc
# How it was run: as §1
binder,measurement,setting,value
B1,glycan array binding signal (z-score),[1],4.71
same,glycan array binding signal (z-score),[2],-0.147
same,glycan array binding signal (z-score),[3],-0.29
same,glycan array binding signal (z-score),[4],2.8
same,glycan array binding signal (z-score),[5],3.52
same,glycan array binding signal (z-score),[6],1.28
same,glycan array binding signal (z-score),[7],-0.039
same,glycan array binding signal (z-score),[8],2.45
same,glycan array binding signal (z-score),[9],0.187
same,glycan array binding signal (z-score),[10],-0.485
same,glycan array binding signal (z-score),[11],2.39
same,glycan array binding signal (z-score),[12],-0.671
same,glycan array binding signal (z-score),[13],0.391
same,glycan array binding signal (z-score),[14],0.647
same,glycan array binding signal (z-score),Gal(b1-4)GlcNAc,-0.703
same,glycan array binding signal (z-score),[15],-0.684
same,glycan array binding signal (z-score),[16],0.136
same,glycan array binding signal (z-score),[17],13.4
same,glycan array binding signal (z-score),[18],6.4
same,glycan array binding signal (z-score),[19],2.44
same,glycan array binding signal (z-score),[20],2.62
same,glycan array binding signal (z-score),Gal(b1-6)Gal,0.332
same,glycan array binding signal (z-score),Gal3S(b1-3)GalNAc,-0.501
same,glycan array binding signal (z-score),[21],0.696
same,glycan array binding signal (z-score),Gal6S(b1-4)Glc,0.006
same,glycan array binding signal (z-score),Gal6S(b1-4)GlcNAc6S,0.222
same,glycan array binding signal (z-score),GalNAc(b1-4)GlcNAc6S,0.053
same,glycan array binding signal (z-score),Glc(a1-6)Glc(a1-6)Glc,-0.354
same,glycan array binding signal (z-score),GlcA(b1-3)Gal,-0.505
same,glycan array binding signal (z-score),[22],-0.32
